Only some compounds are listed: those with a hit (about 7.3% of all), similar ones and a draw of the others.
Tau fluor counter: Counterscreen qHTS for Inhibitors of Tau Fibril Formation, Fluorescence Polarization. tau K18 P301L Alexa594 fluorescence, heparin fibrillization. Potency, µM (highest dose often 57.7 µM), without a hit: at the top dose activity change, negative = decrease. actives 0.93% (n = 280,000); further: nearly all actives have a fitted effect of over 55% in size
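Human tau K18 P301L (15 uM unlabeled, 0.24 uM Alexa 594-labeled) in 100 mM sodium acetate pH 7 with 20 uM heparin, 6 hr at 37 C. ThT 30 uM added, 1 hr ambient; Alexa 594 FP and total fluorescence read at 555/632 nm.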
Tau fibril ThT: qHTS for Inhibitors of Tau Fibril Formation, Thioflavin T Binding; recombinant tau K18 P301L, heparin-induced fibrillization, ThT fluorescence; actives 2.1% (n = 270,000); Potency, µM (top dose mostly 57.4 µM), for inactives: at the top dose activity, negative = inhibition, hits mostly inhibitors; Microtubule-associated protein tau (Homo sapiens), P10636; further: nearly all actives have a fitted effect of over 55% in size
Target sequence (P10636 561-689 P618L limits assumed): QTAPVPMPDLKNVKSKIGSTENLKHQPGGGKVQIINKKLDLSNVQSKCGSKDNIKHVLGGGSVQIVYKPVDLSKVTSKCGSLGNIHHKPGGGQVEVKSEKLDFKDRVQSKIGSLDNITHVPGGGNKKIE
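Aggregation was driven by heparin (20 uM final) acting on recombinant tau […] bearing P301L in 100 mM sodium acetate pH 7; fibrils were detected with Thioflavin T.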
RORgamma inh: qHTS for inhibitors of ROR gamma transcriptional activity. Potency, µM (doses to about 53.6 µM), for the others: at the top dose activity change, negative = inhibition, hits mostly inhibitors. actives 5.4% (n = 310,000). Nuclear receptor ROR-gamma (Mus musculus), P51450. Drosophila S2 Gal4-RORgamma UAS-luciferase reporter, 20 h. AID 2551, 2010; further: nearly all actives have a fitted effect of over 60% in size
Target sequence (P51450 whole entry, looked up, the tested form may be a part): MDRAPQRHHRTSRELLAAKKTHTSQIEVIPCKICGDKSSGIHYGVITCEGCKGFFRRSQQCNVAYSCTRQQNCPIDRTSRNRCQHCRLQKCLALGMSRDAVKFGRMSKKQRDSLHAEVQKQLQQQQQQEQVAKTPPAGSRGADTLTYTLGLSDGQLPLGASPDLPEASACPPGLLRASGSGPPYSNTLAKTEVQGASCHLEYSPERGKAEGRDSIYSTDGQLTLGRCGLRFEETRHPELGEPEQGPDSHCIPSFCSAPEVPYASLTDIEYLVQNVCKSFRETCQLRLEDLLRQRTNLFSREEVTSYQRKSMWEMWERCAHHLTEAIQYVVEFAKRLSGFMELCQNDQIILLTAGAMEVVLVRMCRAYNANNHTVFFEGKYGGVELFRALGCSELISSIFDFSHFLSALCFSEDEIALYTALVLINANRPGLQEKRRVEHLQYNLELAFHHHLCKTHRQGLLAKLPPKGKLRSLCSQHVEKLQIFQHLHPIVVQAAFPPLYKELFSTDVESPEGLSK
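Stable Schneider cell line, Gal4 DNA-binding domain fused to ROR gamma, UAS-luciferase. Cmpd 1 hr RT → CuSO4 700 uM final → 20 hr RT → luciferase reagent 10 min → luminescence.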
Gal4-VP16 FLuc: VP16 counterscreen qHTS for inhibitors of ROR gamma transcriptional activity. Drosophila S2 Gal4-VP16 UAS-luciferase, luminescence, 20 h. Potency, µM (highest dose often 53.6 µM), for inactives: at the highest dose activity, negative = inhibition, most hits filed as inhibitors. actives 3.5% (n = 310,000). AID 2546, 2010;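 further: Gal4-VP16 expression switched on by copper sulfate through the metallothionein promoter; nearly all actives have a fitted effect of over 50% in size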
Tau FP inhib: qHTS for Inhibitors of Tau Fibril Formation, Fluorescence Polarization; K18 P301L tau heparin fibrillization, Alexa594 FP, 6 h; AID 1468, 2008; Microtubule-associated protein tau (Homo sapiens), P10636; Potency, µM (series often up to 57.7 µM), for the others: at the highest dose activity, negative = inhibition, actives largely listed as inhibitors; actives 0.39% (n = 280,000); further: nearly all actives have a fitted effect of over 55% in size
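Heparin (20 uM) drove fibril formation of recombinant tau K18 P301L, 15 uM unlabeled with 0.24 uM Alexa 594 label, for 6 hr at 37 C in 100 mM sodium acetate pH 7. Fluorescence polarization (555/632 nm) read 1 hr after 30 uM ThT.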
* = called active by the depositor; ? = inconclusive; . = not tested or not shown; [ ] = dose if it differs, or a comment. The call rests on the fitted dose curve; in most records, active means well fitted curve in the direction sought with a large enough effect; inconclusive means small, poorly fitted or top-dose-only effect, or another doubt; inactive means no such curve, though single readings can be large; an effect the other way counts as inactive or inconclusive. On the % scale 0 is the no-effect control and ±100 the full control effect; potency means the concentration at half of the fitted maximal effect.

SMILES | Tau fluor counter | Tau fibril ThT | RORgamma inh | Gal4-VP16 FLuc | Tau FP inhib
COc1ccc(C(=O)O/N=C(/C(N)=O)P(=O)(OC(C)C)OC(C)C)cc1 | -15% | ? | 16µM* | 7.9µM* | 4%
COc1ccc(Cn2c(N)c(C(=O)NCc3ccco3)c3nc4ccccc4nc32)cc1OC | ? | 14µM* | 27% | -9% | ?
C=C1C(=O)O[C@H]2C[C@@H](C)[C@@H]3C=CC(=O)[C@@]3(C)C[C@H]12 | -9% | 18µM* | 6.3µM* | 10µM* | ?
COc1ccc(NC(=O)C(=O)NNC(=O)C(C)Oc2ccc(Cl)cc2Cl)cc1 (configuration not stated) | -11% | ? | 5µM* | ? | 10%
CNC(=O)Oc1ccc(-c2cn3cc(C)ccc3n2)cc1 | -10% | ? | 2µM* | 4µM* | 7%
CCc1ccc(-c2nc(CN3CCCC(C(=O)NCc4ccc(C)cc4)C3)c(C)o2)cc1 (configuration not stated) | -9% | ? | . | . | -3%
C=C1C(=O)O[C@H]2[C@H]1[C@H](OC(=O)CC(=O)O[C@@H]1C[C@@H](C)[C@@H]3C=CC(=O)[C@@]3(C)[C@H]3OC(=O)C(=C)[C@H]13)C[C@@H](C)[C@H]1C=CC(=O)[C@]12C | -8% | 16µM* | 7.1µM* | 7.1µM* | 11µM*
CCCCC/C=C\C/C=C\C/C=C\C/C=C\CCCC(=O)NCC(=O)O | -2% | ? | 19% | -4% | 0%
CC(C)C(C)/C=C/C(C)C1CCC2C3=CC=C4CC(O)CCC4(C)C3CCC21C (configuration not stated) | -21% | ? | 2% | -14% | 2%
CCOc1ccc(Nc2c(S(=O)(=O)c3ccc(C)cc3)cnc3ccc(F)cc23)cc1 | -24% | ? | . | . | -5%
c1ccc(-c2cc3c(nc2-c2ccccc2)CCNC3)cc1 | -2%[11.6 µM] | -1%[11.5 µM] | -10%[10 µM] | -11%[10 µM] | -4%[11.6 µM]
COc1cc(/C=C2/C(=O)N(c3ccccc3)N=C2C)ccc1OS(=O)(=O)c1ccccc1 | ? | 14µM* | ? | ? | -22%
CCC(=O)N1N=C(c2c(O)n(C)c(=O)n(C)c2=O)CC1c1ccccc1 (configuration not stated) | -13% | -13% | 11µM* | -10% | -8%
CC(Oc1ccc(Cl)cc1Cl)C(=O)Nc1ccc(S(=O)(=O)Nc2cnc3ccccc3n2)cc1 (configuration not stated) | -8% | ? | 14% | -19% | 9%
Cc1cc(NC(=O)COC(=O)c2c(C)nn(Cc3ccccc3)c2C)no1 | -12% | -6% | 41% | -20% | -2%
O=[N+]([O-])c1ccc(O)c([N+](=O)[O-])c1 | -4% | -11% | ? | 22µM* | -3%
Cc1cc(NC(=O)CCl)no1 | -2% | -5% | 2.5µM* | ? | -2%
COc1ccc(-c2nc3ccccc3c(=O)n2-c2nccs2)cc1 | -13% | -8% | 6.3µM* | ? | 0%
CC(=O)Oc1c2c(c(CC=C(C)C)c3c1C(=O)C1=CC4CC5C(C)(C)OC(C/C=C(\C)C(=O)O)(C4=O)[C@]15O3)OC(C)(CCC=C(C)C)C=C2 (some centres not stated) | ? | 7.1µM* | 3.5µM* | ? | 10µM*
BrCCBr | . | . | 0% | 7% | .
CNc1cc(Cl)c2nonc2c1[N+](=O)[O-] | ? | 11µM* | 1µM* | 3.5µM* | -9%
CCOC(=O)c1c(/N=C/c2c(O)n(-c3ccccc3F)c(=S)[nH]c2=O)sc2c1CCCC2 | -16% | 22µM* | 3% | -6% | ?
O=c1[nH]c(=S)n(CCC2=CCCCC2)c(O)c1C=NCc1cccnc1 | -5% | -3% | -24% | -7% | -10%
O=c1ccc(=O)[nH][nH]1 | . | . | 6% | 20% | .
CCCCCCCCCCCCC/C=C/[C@@H](O)[C@@H](N)COP(=O)([O-])OCC[N+](C)(C)C | -12% | 1% | -13% | -29% | -3%
SMILES | Tau fluor counter | Tau fibril ThT | RORgamma inh | Gal4-VP16 FLuc | Tau FP inhib
O=C(N/N=C/c1c(O)n(CCC2=CCCCC2)c(=O)[nH]c1=O)c1ccccc1 | -23% | ? | 11µM* | ? | -5%
COC1(C)CC(c2ccccc2)c2c(c3ccccc3oc2=O)O1 (configuration not stated) | . | . | 26% | -3% | .
COc1ccc(C(=O)NC(=S)N2C[C@H]3C[C@H](C2)c2cccc(=O)n2C3)cc1 | . | . | ? | 13% | .
C[C@@H](Cc1cccc(C(F)(F)F)c1)NCCCc1ccccc1 | -9% | 0% | 22µM* | -11% | -2%
O=C(NC1CCCCC1)c1cn(CCN2CCOCC2)c2cc(Cl)ccc2c1=O | . | . | -10% | -8% | .
Cn1c(O)c(C=NC2CCN(Cc3ccccc3)CC2)c(=O)n(C)c1=O | ? | -4% | 39% | -7% | ?
O=Cc1ccc2c(c1)OCO2 | . | . | 0% | 6% | .
COc1cc2[nH]c(=S)n(-c3ccccc3)c(=O)c2cc1OC | -5% | -1% | 4µM* | -30% | 10%
CCc1ccccc1N1C(=O)N(Cc2ccccc2C)c2ccccc2S1(=O)=O | -18% | -1% | . | . | ?
Cn1c(O)c(C2=NN(C(=O)CCl)C(c3ccccc3)C2)c(=O)n(C)c1=O (configuration not stated) | -13% | ? | ? | 18µM* | -1%
C=CCN1C(=O)NC(=O)/C(=C/c2ccc(OC)c(CSc3ccccn3)c2)C1=O | -7% | ? | -4% | ? | -9%
Cc1nn(Cc2ccccc2)c2c1C(c1ccco1)C(C#N)=C(N)O2 (configuration not stated) | -20% | ? | 7.1µM* | -17% | ?
COc1cccc(CN2CCc3nc(N4CCN(c5ncccn5)CC4)ncc3C2)c1 | -4% | ? | . | . | -3%
O=C1C(=O)c2ccccc2-c2ccccc21 | -22% | 3.2µM* | 2µM* | 3.2µM* | ?
COc1ccc(C(=O)Nc2ccc3c(c2)N(C)C(=O)c2ccccc2S3)cc1OC | ? | -12% | . | . | ?
O=C(N/N=C/c1c(O)n(-c2ccccc2)c(=O)[nH]c1=O)c1ccncc1 | -20% | ? | -7% | -5% | -6%
CC[C@@H]1CN2CCc3cc(OC)c(OC)cc3[C@H]2C[C@@H]1C[C@H]1NCCc2cc(OC)c(OC)cc21 | . | . | 0.56µM* | ? | .

High-throughput results deposited in PubChem by National Center for Advancing Translational Sciences (NCATS).
